Screens as filed in PubChem.
HP1b chromo inh: inhibitors of HP1-beta chromodomain binding to methylated histone tails | P83916 | 390,000 tested, 0.56% active | AlphaScreen HP1-beta / biotin-H3K9me3 peptide binding | Potency, µM (top dose mostly 114 µM), without a hit: at the top dose activity change, negative = inhibition, actives largely listed as inhibitors | AID 540317; also: nearly all actives have a fitted effect of over 70% in size
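Compound inhibition of the preformed complex between 50 nM HP1-beta and 50 nM biotinylated H3K9me3 peptide was read by AlphaScreen. Buffer was PBS pH 7.4 with 0.01% Tween-20. Incubations ran 30 min at room temperature, with 10 ug/mL donor/acceptor beads.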
L3MBTL1 block: blocks human L3MBTL1 | Potency, µM (series often up to 57.1 µM), without a hit: at the highest dose activity, negative = inhibition, hits mostly inhibitors | AlphaScreen L3MBTL1–H3K9me1 peptide binding | 230,000 tested, 0.66% active | Q9Y468; also: % is scaled to controls: 0 for no effect and ±100 for the full control effect; nearly all actives have a fitted effect of over 60% in size
Target sequence (Q9Y468 whole entry, looked up): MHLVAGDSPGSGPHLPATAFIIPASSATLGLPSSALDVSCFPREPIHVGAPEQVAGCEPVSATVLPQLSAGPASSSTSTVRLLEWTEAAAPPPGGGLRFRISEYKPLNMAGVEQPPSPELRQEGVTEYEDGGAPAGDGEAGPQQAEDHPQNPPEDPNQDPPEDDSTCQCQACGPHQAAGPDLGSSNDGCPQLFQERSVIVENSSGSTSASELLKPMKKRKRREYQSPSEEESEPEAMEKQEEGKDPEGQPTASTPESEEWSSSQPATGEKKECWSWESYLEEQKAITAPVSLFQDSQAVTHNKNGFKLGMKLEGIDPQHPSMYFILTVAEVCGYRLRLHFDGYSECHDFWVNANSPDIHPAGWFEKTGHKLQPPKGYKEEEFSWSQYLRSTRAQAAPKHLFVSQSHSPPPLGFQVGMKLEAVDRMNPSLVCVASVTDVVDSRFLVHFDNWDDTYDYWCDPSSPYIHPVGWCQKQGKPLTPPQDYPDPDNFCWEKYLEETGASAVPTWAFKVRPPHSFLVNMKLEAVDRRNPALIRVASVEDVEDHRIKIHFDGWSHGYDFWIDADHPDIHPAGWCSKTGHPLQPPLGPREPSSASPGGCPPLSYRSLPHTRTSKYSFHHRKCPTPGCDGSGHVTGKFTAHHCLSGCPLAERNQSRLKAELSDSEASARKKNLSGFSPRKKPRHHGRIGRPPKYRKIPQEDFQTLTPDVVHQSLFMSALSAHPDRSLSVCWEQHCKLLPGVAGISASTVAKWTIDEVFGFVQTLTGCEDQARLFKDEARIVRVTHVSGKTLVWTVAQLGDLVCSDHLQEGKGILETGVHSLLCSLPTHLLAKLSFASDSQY
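Read-out is AlphaScreen signal from streptavidin donor and nickel chelate acceptor beads (10 ug/mL final each) bridging L3MBTL1 (50 nM) and biotinylated K9-monomethylated H3(1-15) peptide (75 nM), after 30 min compound exposure at room temperature.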
G9a inh: G9a (human) methyltransferase inhibition; 350,000 tested, 8.8% active; Potency, µM (series often up to 102 µM), inactives show top-dose activity, negative = inhibition, most hits filed as inhibitors; Q96KQ7; G9a H3K9 monomethylation, AlphaScreen, 2 h; also: % is scaled to controls: 0 for no effect and ±100 for the full control effect; nearly all actives have a fitted effect of over 75% in size
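Using a bead-based AlphaScreen, monomethylated H3K9 product from 2 h room-temperature reactions (G9a 20 nM, peptide 500 nM, SAM 20 uM) was detected with 0.5 ug/mL rabbit anti-H3K9me1 antibody.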
JMJD2A Tudor: inhibitors of human JMJD2A Tudor domain; 390,000 tested, 4.4% active; AlphaScreen JMJD2A-Tudor / H3K4me3 peptide binding; Potency, µM (series often up to 114 µM), for inactives: top-dose activity change, negative = inhibition, most hits filed as inhibitors; also: % is scaled to controls: 0 for no effect and ±100 for the full control effect; nearly all actives have a fitted effect of over 50% in size
Sfp PPTase inh: inhibitors of Bacillus subtilis Sfp phosphopantetheinyl transferase; Biochemical Sfp PPTase activity, qHTS; Potency, µM, for the others: largest response in the series, negative = inhibition, most hits filed as inhibitors; 310,000 tested, 3.5% active; AID 1490;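 also: the enzyme is Sfp with the accession as filed and its product quenches rhodamine fluorescence; 0% = enzyme reaction without inhibitor and -100% = no enzyme wells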
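With Hepes-Na pH 7.6 buffer containing 10 mM MgCl2, Sfp (15 nM) modified BHQ-2-YbbR (12.5 uM) using rhodamine-CoA (5 uM). Two reads 30 minutes apart at 525/598 nm yielded each well's rate.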
BAZ2B block: BAZ2B (human) inhibition | AID 504333 | 360,000 tested, 4.4% active | AlphaScreen BAZ2B-H3K14Ac peptide displacement | Potency, µM (highest dose often 114 µM), inactives show at the highest dose activity change, negative = inhibition, usual class: inhibitors | Q9UIF8; also: % is scaled to controls: 0 for no effect and ±100 for the full control effect; nearly all actives have a fitted effect of over 60% in size
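AlphaScreen displacement: compounds (up to 110uM) incubated 30 min at room temperature with a preformed 50 nM BAZ2B/50 nM biotinylated H3K14Ac peptide complex in PBS pH 7.4 with Tween-20. Donor and acceptor beads at 10 ug/mL final added, 20 min light-protected before reading.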
An asterisk follows results filed as active; u = inconclusive; x = no result given; ! = a repeat was not active; [ ] = remark or other dose. Sampled rows, rich in hits. Any-hit rate of the full collection: about 12%. Calls follow the shape of the dose curve; as a rule, active = well fitted curve in the direction sought with a large enough effect; inconclusive = small, poorly fitted or top-dose-only effect, or another doubt; inactive = no such curve, though single readings can be large; an effect the other way counts as inactive or inconclusive. Potency is read from the fitted curve at half-maximal effect.

SMILES	HP1b chromo inh	L3MBTL1 block	G9a inh	JMJD2A Tudor	Sfp PPTase inh	BAZ2B block
Cc1ccc2c(c1)CC1(CN2C)C(=O)NC(=O)N(CCC2=CCCCC2)C1=O (stereo unspecified)	32%	-4%	10µM*	-13%	-21%	-31%
CCCCOCN(C(=O)CCl)c1c(CC)cccc1CC	x	x	x	x	0%	x
O=c1c2ccc(Cl)cc2[nH]c(=S)n1-c1cccnc1	22%	-8%	20µM*	18µM*	-2%	-21%
CCOC(=O)N1CCC(NC(=O)CCc2nc(C3=CCN(C)CC3)no2)CC1	13%	-5%	u	-6%	24%	79µM*
COCC#CCN1CCCCC1c1cccnc1 (stereo unspecified)	x	x	x	x	11%	x
O=C(Cc1ccccc1)N1CCN(Cc2c[nH]c3ccccc23)CC1	34%	0%	-12%	-11%	0%	1%
CCN1C(=O)NC(=O)/C(=C\c2cn(CC(=O)N3CCCCC3C)c3ccccc23)C1=O (stereo unspecified)	58%	x	33%	-12%	12%	4%
Cc1cccc(CN2CCN(Cc3ccc(Cl)cc3)CC2)c1	u	x	7.1µM*	1.1µM*	u	32µM*
CN1CC(C(=O)c2ccc(Cl)cc2)C(c2ccc(Cl)cc2Cl)C1 (stereo unspecified)	-13%	x	u	-33%	u	-18%
COc1cc(/C=N/NP(=S)(c2ccccc2)c2ccccc2)ccc1O	-39%	x	45µM*	u	-24%	-35%
C=CCn1c(O)c(C(CC)=Nc2ccc(N(C)C)cc2)c(=O)[nH]c1=O	25%	u	x	-13%	50µM*	u
CN(C)[C@@H](Cc1ccccc1)c1ccccc1	x	x	-24%[12.7 µM]	x	24%	x
COc1ccccc1N1CCN(S(=O)(=O)c2ccc3c(c2)oc(=O)n3C)CC1	8%	x	3%[59 µM]	-16%	8%	u
CCOC(=O)c1ccc2c(c1)N(CC)C(=O)c1ccccc1S2	24%	x	45µM*	-3%	-13%	-7%
CN1C(=O)N(C)C(=O)C2(Cc3cc(NC(=O)c4ccccc4)ccc3N3CCCC32)C1=O (stereo unspecified)	45%	x	32µM*	-23%	-3%	-18%
CCOc1ccccc1-n1c(O)c(C=NCc2ccc3c(c2)OCO3)c(=O)[nH]c1=O	22%	9%	-6%	12%	9%	8%
CN1CCC(O)(c2ccc(Cl)cc2)C(C(=O)c2ccc(Cl)cc2)C1 (stereo unspecified)	34%	-8%	10µM*	-20%	-8%	-8%
CCN1CCN(c2cc(N3CCCC3)c([N+](=O)[O-])cc2F)CC1	-29%	-5%	u	u	-6%	u
N#CC(C#N)=NNc1cccc(Cl)c1	x	x	x	x	56µM*	x
CN[C@H](CC(C)C)C(=O)N[C@H]1C(=O)N[C@@H](CC(N)=O)C(=O)N[C@H]2C(=O)N[C@H]3C(=O)N[C@H](C(=O)N[C@H](C(=O)O)c4cc(O)cc(O)c4-c4cc3ccc4O)[C@H](O)c3ccc(c(Cl)c3)Oc3cc2cc(c3O[C@@H]2O[C@H](CO)[C@@H](O)[C@H](O)[C@H]2O[C@H]2C[C@](C)(N)[C@H](O)[C@H](C)O2)Oc2ccc(cc2Cl)[C@H]1O	x	x	38%[12.7 µM]	x	x	x
COc1ccc(CCN)cc1	x	x	32%[59 µM]	x	21%	x
COc1ccc(CN2C(=O)NC(=O)/C(=C/c3ccc([N+](=O)[O-])o3)C2=O)cc1	x	x	7.1µM*	x	50µM*	14µM*
NNS(=O)(=O)c1ccc(Sc2ccccn2)c([N+](=O)[O-])c1	31%	-5%	40µM*	-20%	-28%	-14%
COc1ccc(CCNCc2ccc3c(c2)n(C)c(=O)n3C)cc1	19%	x	-2%[59 µM]	-9%	x	-4%
Cc1cc(/C=C2\C(=O)NC(=O)N(Cc3ccco3)C2=O)c(C)n1-c1ccc(O)cc1	u	40µM*	u	u	u	u
SMILES	HP1b chromo inh	L3MBTL1 block	G9a inh	JMJD2A Tudor	Sfp PPTase inh	BAZ2B block
COc1ccc(-n2c(/C=C3\C(=O)Nc4ccccc43)nc3ccccc3c2=O)cc1	-1%	x	-3%	1%	10%	2%
O=C(c1cccc(Cl)c1)C1CCCN(Cc2cccc3cnccc23)C1 (stereo unspecified)	u	-13%	u	45µM*	-1%	u
Fc1ccc(C(OCCN2CCCC2)c2ccc(F)cc2)cc1	21%	5%	2%[59 µM]	-24%	3%	5%
CC(C)(O)[C@@H]1[C@H]2OC(=O)[C@@H]1[C@]1(O)C[C@H]3O[C@]34C(=O)O[C@H]2[C@@]14C (tested in a mixture with another compound)	x	x	x	x	-13%	x
COC(=O)C1=CO[C@@H](C)[C@@H]2CN3CCc4c([nH]c5cc(OC)ccc45)[C@@H]3C[C@H]12	x	x	x	x	-3%	x
C[n+]1cccc(C(=O)N/N=C/c2ccc3c(c2)OCO3)c1	3%	x	u	-4%	-16%	50µM*
O=C(CSc1ccc(-c2ccco2)nn1)Nc1ccccc1	2%	x	20µM*	-25%	32µM*	-15%
COc1ccc(OC)c(CN2CCN(C(=O)Cc3ccccc3)CC2)c1	u	-5%	5µM*	18µM*	-40%	u
NCC(CS(=O)(=O)O)c1ccc(Cl)cc1 (stereo unspecified)	x	x	7%[59 µM]	x	-9%	x
COc1ccc(/C=C2\C(=O)NC(=O)N(CCC3=CCCCC3)C2=O)c(OC)c1	18%	4%	11µM*	-42%	56µM*	13%
CCOP(=S)(OCC)Oc1nc(Cl)c(Cl)cc1Cl	93%	75%	-3%[0.501 µM]	77%	35µM*	108%
CCCCC(=O)N/N=C/c1c(O)n(Cc2ccco2)c(=O)[nH]c1=O	40%	u	u	u	-24%	50µM*
CCC(C)C1NC(=O)C(C(C)=O)=C1O (stereo unspecified)	44%	x	14%[12.7 µM]	-23%	-4%	50µM*
O=C1NC(=S)NC(=O)C1=Cc1ccc(OCC(=O)N2CCCC2)cc1	u	x	14µM*	45µM*	20µM*	u
O=C(CN1CCCCC1)c1ccc2c(c1)OCO2	31%	2%	u	-14%	13%	-5%
CN1CCN(Cc2c(F)cccc2Cl)CC1	u	-7%	22µM*	10µM*	u	63µM*
Cc1ccc(Cl)c(O)c1	x	x	30%[59 µM]	x	5%	x
Cc1ccc(C2N(c3cc(C)on3)C(=O)C3CCCN32)cc1 (stereo unspecified)	25%	6%	35µM*	-31%[57.1 µM]	-10%	-35%
C[C@H](N)Cc1cnc[nH]1	x	x	-39%[59 µM]	x	6%	x
O=C(Cn1c(=S)[nH]c2ccccc2c1=O)N1CCC2(CC1)OCCO2	39%	4%	6%	-26%	0%	4%
